The values that follow come from PubChem BioAssay (Tox21).

Experiment [1] can be described thus: qHTS assay to identify small molecule agonists of the RXR signaling pathway - cell viability counter screen (AID 1159529).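 Also: HEK 293T cells carrying an RXR-alpha UAS beta-lactamase reporter; nearly all actives have a fitted effect of over 50% in size.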 The method, boiled down: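 RXR-alpha-UAS-bla HEK 293T cells in medium with 2% charcoal-stripped FBS were preincubated 5 hr, then exposed to compounds for 16 hr at 37 C. Viability was read as CellTiter-Glo luminescence after 30 min at room temperature.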
For orientation: Quantitative high-throughput screening tests each substance at several concentrations.

The nature of experiment [2]: qHTS assay to identify small molecule antagonists of the retinoid acid receptor (RAR) signaling pathway - cell viability counter screen (AID 1159551). Also: nearly all actives have a fitted effect of over 35% in size. The method in brief: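 C3RL4 cells were seeded overnight at 37 C, then treated with compounds plus 1 uM (final) retinol for 6 h at 37 C. Viability was read as ATP by CellTiter-Glo luminescence after 30 min at room temperature.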

Experiment [3] can be described thus: qHTS assay to identify small molecule antagonists of the retinoic acid receptor (RAR) signaling pathway (AID 1159552; also: nearly all actives have a fitted effect of over 50% in size). The method, boiled down:
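RARE-luc C3RL4 cells; cpds + 1 uM (final) retinol, 6 hr, 37 C/5% CO2; luciferase reagent, 30 min RT, luminescence readout. Inhibitors of retinol-driven signal scored.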

A short description of experiment [4]: qHTS assay to identify small molecule agonists of the retinoic acid receptor (RAR) signaling pathway (AID 1159553). The settings on record: C3RL4 RARE luciferase reporter, agonist, 6 h. The method in brief:
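C3RL4 cells carrying a RARE luciferase reporter were plated overnight at 37 C, then exposed to compounds in DMSO for 6 hr at 37 C and 5% CO2. Luminescence was read 30 min after luciferase reagent addition at room temperature.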

Experiment [5] is described as follows: qHTS assay to identify small molecule antagonists of the estrogen related receptor (ERR) signaling pathway from Tox21 library - cell viability counter screen (AID 1224834). Also: nearly all actives have a fitted effect of over 30% in size. The method, boiled down:
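ERR reporter cells were plated 6 h before compound addition, then exposed to test compounds in DMSO for 17.5 h at 37 C. Viability was read as CellTiter-Fluor fluorescence after a 30-minute incubation at 37 C.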

Experiment [6] addresses Luciferin 4-monooxygenase (Photinus pyralis) (UniProt P08659). The experiment in a line: qHTS assay to identify small molecule inhibitors of firefly luciferase (AID 1224835). Also: nearly all actives have a fitted effect of over 25% in size. The method, boiled down:
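Quantitative HTS format; KM concentrations of both substrates. Purified P. pyralis FLuc activity quantified from luminescence images.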

Experiment [7] can be described thus: qHTS assay to identify small molecule agonists of the constitutive androstane receptor (CAR) signaling pathway - cell viability counter screen (AID 1224836). Also: nearly all actives have a fitted effect of over 45% in size. The method in brief: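 HepG2 cells stably carrying hCAR and a CYP2B6-2.2kb reporter were plated 4 h, then given compounds at 15 concentrations plus PK11195 (final 0.75 uM). After 23 h at 37 C, viability was read by CellTiter-Fluor fluorescence.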

The nature of experiment [8]: qHTS assay to identify small molecule antagonists of the constitutive androstane receptor (CAR) signaling pathway - cell viability counter screen (AID 1224837). Also: nearly all actives have a fitted effect of over 45% in size. The method in brief:
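HepG2 cells stably expressing hCAR and a CYP2B6-2.2kb reporter were plated and pre-incubated 4 hr at 37 C/5% CO2, then given compounds at 15 concentrations plus 50 nM CITCO (final). After 23 hr, viability was read by CellTiter-Fluor fluorescence.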

Experiment [9] concerns the target Nuclear receptor subfamily 1 group I member 3 (Homo sapiens) (UniProt Q14994). In words: qHTS assay to identify small molecule antagonists of the constitutive androstane receptor (CAR) signaling pathway (AID 1224838). Also: nearly all actives have a fitted effect of over 40% in size. The method in brief:
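HepG2 cells stably co-transfected with hCAR and a CYP2B6-2.2kb luciferase reporter were seeded 4 h before compound addition at 15 concentrations. Cells were stimulated with 50 nM CITCO (final) for 24 h at 37 C; luciferase luminescence was then read.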

The target is the same in experiment [10]. In words: qHTS assay to identify small molecule agonists of the constitutive androstane receptor (CAR) signaling pathway (AID 1224839). Also: nearly all actives have a fitted effect of over 15% in size. The method, boiled down: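 HepG2 cells stably expressing hCAR and a CYP2B6-2.2kb luciferase reporter were treated with compounds at 15 concentrations plus 0.75 uM PK11195 (final) for 24 h at 37 C; luminescence was read after ONE-Glo addition.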

Experiment [11] can be described thus: qHTS assay to identify small molecule antagonists of the estrogen related receptor signaling pathway with the pleiotropic PPARgamma coactivator (PGC) from Tox21 10K library - cell viability counter screen (AID 1224840; active = well fitted cell-killing curve with a large enough effect in the repeat runs, not every such curve was filed as active; also: nearly all actives have a fitted effect of over 40% in size). The method in brief:
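PGC/ERR cells were seeded at 2,000 cells/well and left 6 hours at 37 C/5% CO2 before pin-tool addition of compounds in DMSO. After 17.5 hours at 37 C, CellTiter-Fluor was added and fluorescence read 30 minutes later.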

Experiment [12] addresses Thyrotropin receptor (Homo sapiens) (UniProt P16473). In words: qHTS assay to identify small molecule agonists of the thyroid stimulating hormone receptor (TSHR) signaling pathway (AID 1224843; calls by dose curve; also: nearly all actives have a fitted effect of over 45% in size). The method, boiled down: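 TSHR-expressing HEK293 cells (800 per well) were exposed to compounds for 30 min at room temperature. cAMP was then detected by HTRF competition with cAMP-d2 and anti-cAMP cryptate, read after 1 h at room temperature. Fifteen concentrations, triplicate.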

A short description of experiment [13]: qHTS assay to identify small molecule antagonists of the estrogen related receptor (ERR) signaling pathway - cell viability counter screen (AID 1224818).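 Also: viability measured after 17.5 h of compound exposure.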 The method, boiled down:
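ERR reporter cells plated 6 h at 37 C/5% CO2, then compounds in DMSO pin-transferred and incubated 17.5 h at 37 C. Viability read as CellTiter-Fluor fluorescence after 30 min at 37 C.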

Experiment [14] can be described thus: qHTS assay to identify small molecule antagonists of the estrogen related receptor (ERR) signaling pathway (AID 1224819;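 also: luminescence from an ERR-driven luciferase reporter measured with One-Glo reagent; nearly all actives have a fitted effect of over 50% in size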). The method, boiled down: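 ERR reporter cells were plated at 2,000 cells/well and left 6 h at 37 C/5% CO2 before pin-tool transfer of compounds in DMSO. After 18 h at 37 C, One-Glo was added and luminescence was read 30 min later at room temperature.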

The nature of experiment [15]: qHTS assay to identify small molecule agonists of the estrogen related receptor (ERR) signaling pathway (AID 1224820). The method in brief:
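ERR reporter cells (NTP line) plated 2,000/well, incubated 6 h at 37 C/5% CO2, then pinned with compounds in DMSO and held 18 h at 37 C. One-Glo added; luminescence read after 30 min at room temperature.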

A short description of experiment [16]: qHTS assay to identify small molecule antagonists of the estrogen related receptor signaling pathway with the pleiotropic PPARgamma coactivator (PGC) cell viability counter screen (AID 1224822). The method, boiled down: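 PGC/ERR cells were seeded at 2,000 cells/well, rested 6 h at 37 C/5% CO2, then given compounds in DMSO by pin tool and incubated 17.5 h at 37 C. Viability came from CellTiter-Fluor fluorescence after 30 min.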

Experiment [17] is described as follows: qHTS assay to identify small molecule antagonists of the estrogen related receptor signaling pathway with the pleiotropic PPARgamma coactivator (PGC) from Tox21 10K library (AID 1224841; call rule not given here; also: actives are mostly falling curves and most rising ones were filed inactive; nearly all actives have a fitted effect of over 50% in size). The method, boiled down: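 PGC/ERR reporter cells were seeded at 2,000 cells/well and held 6 hours at 37 C/5% CO2 before pin-tool addition of compounds in DMSO. After 18 hours at 37 C, One-Glo was added and luminescence read after 30 minutes at room temperature.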

The nature of experiment [18]: qHTS assay to identify small molecule agonists of the estrogen related receptor signaling pathway with the pleiotropic PPARgamma coactivator (PGC) from Tox21 10K library (AID 1224842). Also: nearly all actives have a fitted effect of over 15% in size. The method, boiled down:
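PGC/ERR reporter cells (NTP line) were seeded 2,000 per well, rested 6 h at 37 C/5% CO2, then pin-dosed with compounds in DMSO for 18 h at 37 C; luciferase read by One-Glo luminescence after 30 min at room temperature.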

The mark [19] stands for this setting: activation: at 73.3 µM (top of the series) unless noted.

Records with an inconclusive call do not appear. The source holds several records for some structures; these can differ, active in one and inactive in another. A number with no mark means an inactive call. Activity calls are given as the source filed them. Unless noted, calls follow the shape of the dose curve; as a rule, active = well fitted curve in the direction sought with a large enough effect in the repeat runs; inconclusive = weak or mixed curves; inactive = no such curve, though single readings can be large; an effect the other way counts as inactive or inconclusive.
% is scaled to controls: 0 for no effect and ±100 for the full control effect.

Sequence of Thyrotropin receptor (Homo sapiens) (P16473 whole entry, looked up): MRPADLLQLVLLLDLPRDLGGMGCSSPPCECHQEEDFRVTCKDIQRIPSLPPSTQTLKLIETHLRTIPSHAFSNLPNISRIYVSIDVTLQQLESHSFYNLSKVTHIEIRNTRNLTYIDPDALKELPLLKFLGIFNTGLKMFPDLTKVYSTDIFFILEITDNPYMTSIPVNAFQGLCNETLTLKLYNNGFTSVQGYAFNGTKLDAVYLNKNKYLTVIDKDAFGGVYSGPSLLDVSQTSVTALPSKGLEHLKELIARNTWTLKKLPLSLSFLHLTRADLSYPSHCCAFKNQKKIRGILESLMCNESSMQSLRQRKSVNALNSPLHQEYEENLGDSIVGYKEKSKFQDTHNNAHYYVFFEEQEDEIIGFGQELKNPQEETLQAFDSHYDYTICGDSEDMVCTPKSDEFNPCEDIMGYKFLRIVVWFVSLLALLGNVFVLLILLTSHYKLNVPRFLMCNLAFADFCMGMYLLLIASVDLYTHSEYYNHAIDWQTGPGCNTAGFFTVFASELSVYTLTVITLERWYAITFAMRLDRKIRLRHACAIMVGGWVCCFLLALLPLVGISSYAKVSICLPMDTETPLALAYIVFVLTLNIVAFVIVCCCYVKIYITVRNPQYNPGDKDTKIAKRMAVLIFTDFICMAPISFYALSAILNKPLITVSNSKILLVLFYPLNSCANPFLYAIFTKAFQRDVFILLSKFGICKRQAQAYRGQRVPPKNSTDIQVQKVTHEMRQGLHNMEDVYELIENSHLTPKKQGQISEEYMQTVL
Sequence of Nuclear receptor subfamily 1 group I member 3 (Homo sapiens) (Q14994 whole entry, looked up): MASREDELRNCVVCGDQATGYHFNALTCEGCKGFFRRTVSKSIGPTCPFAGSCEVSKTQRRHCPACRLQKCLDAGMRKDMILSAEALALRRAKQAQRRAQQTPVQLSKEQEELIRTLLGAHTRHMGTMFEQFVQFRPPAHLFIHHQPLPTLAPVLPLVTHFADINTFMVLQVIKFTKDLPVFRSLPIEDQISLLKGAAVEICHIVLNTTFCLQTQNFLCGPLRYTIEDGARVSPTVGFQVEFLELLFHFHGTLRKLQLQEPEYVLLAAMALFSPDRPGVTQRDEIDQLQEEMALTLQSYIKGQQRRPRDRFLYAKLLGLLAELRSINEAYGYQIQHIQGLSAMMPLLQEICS
Sequence of Luciferin 4-monooxygenase (Photinus pyralis) (P08659 whole entry, looked up): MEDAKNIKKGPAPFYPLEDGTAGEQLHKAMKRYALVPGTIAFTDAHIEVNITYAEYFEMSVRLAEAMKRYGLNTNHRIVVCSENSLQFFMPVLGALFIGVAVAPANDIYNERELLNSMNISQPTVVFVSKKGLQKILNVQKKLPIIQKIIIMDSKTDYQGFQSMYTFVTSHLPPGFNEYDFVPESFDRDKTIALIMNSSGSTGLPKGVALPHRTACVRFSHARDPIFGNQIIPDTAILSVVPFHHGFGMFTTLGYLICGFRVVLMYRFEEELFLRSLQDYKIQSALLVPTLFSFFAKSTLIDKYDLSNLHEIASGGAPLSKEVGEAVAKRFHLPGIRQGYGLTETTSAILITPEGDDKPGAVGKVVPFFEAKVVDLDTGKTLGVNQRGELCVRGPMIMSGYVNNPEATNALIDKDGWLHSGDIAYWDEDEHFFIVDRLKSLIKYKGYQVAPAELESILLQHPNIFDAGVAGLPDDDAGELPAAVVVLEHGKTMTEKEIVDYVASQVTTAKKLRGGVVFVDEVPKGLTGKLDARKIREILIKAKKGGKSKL

In the case of `C[Si](C)(C)N[Si](C)(C)C`, the Potency result in experiment [1], in [2], in experiment [3], in experiment [4] (setting [19]), in experiment [5] and in experiment [6] was “inactive” throughout. Further, the Potency result in experiment [7], in [8], in experiment [9], in experiment [10], in experiment [11] and in experiment [12] was “inactive” in each case.
As to `O=c1n(CCCN2CCN(c3cccc(Cl)c3)CC2)nc2ccccn12`, the Potency result in [1], in [2], in experiment [3], in [4] (setting [19]), in [14] and in experiment [16] was “inactive” throughout. In addition, the Potency result in [5], in [7], in [8], in experiment [9], in experiment [10] and in experiment [11] was “inactive” each time. In addition, the Potency entry in experiment [12] was “inactive”. For the same compound, the compound was called inactive in [13] and in experiment [15].
Turning to `CC(=O)OCCC(C)C`, the Potency entry in experiment [1], in experiment [2], in [3], in experiment [4] (setting [19]), in [5] and in [6] was “inactive” in each case. Further, the Potency entry in [7], in experiment [8], in [9], in [10], in experiment [11] and in experiment [17] was “inactive” each time. Moreover, in experiment [18], the Potency entry is “inactive”.
Take `CS(=O)(=O)c1ccc(Cl)cc1`: the Potency entry in experiment [1], in experiment [2], in [3], in experiment [4] (setting [19]), in experiment [5] and in [6] was “inactive” each time. Also, the Potency result in [7], in experiment [8], in experiment [9], in [10], in experiment [11] and in [17] was “inactive” in each case. Besides, the Potency result in [18] and in experiment [12] was “inactive” each time.
With `CC(COCC(C)OC(=O)c1ccccc1)OC(=O)c1ccccc1` (stereo not given), the Potency entry in experiment [1], in experiment [2], in experiment [3], in experiment [4] (setting [19]), in experiment [5] and in experiment [6] was “inactive” throughout. Also, the Potency entry in [7], in experiment [8], in experiment [9], in [10], in experiment [11] and in experiment [17] was “inactive” throughout. Moreover, the Potency result in experiment [18] was “inactive”.
In the case of `CN1CCCC1=O`, the Potency result in experiment [1], in experiment [2], in experiment [3], in experiment [5], in experiment [6] and in experiment [7] was “inactive” in each case. In addition, the Potency result in experiment [8] and in experiment [11] was “inactive” each time. Also, the activation in [4] (setting [19]) is -0.377% [at 94.8 µM] (active); in experiment [4] (at 73.3 µM (top of the series)), 0.131%.
With `CCCCCCCCO`, the Potency result in experiment [1], in [2], in experiment [3], in experiment [4] (setting [19]), in [5] and in experiment [6] was “inactive” throughout. The Potency result in [7], in experiment [8], in experiment [9], in experiment [10], in experiment [11] and in experiment [12] was “inactive” each time.
`CCCOC(=O)NCCCN(C)C`: the Potency result in experiment [1], in experiment [2], in experiment [3], in experiment [4] (setting [19]), in experiment [5] and in [6] was “inactive” each time. The Potency entry in [7], in experiment [8], in [9], in experiment [10], in experiment [11] and in experiment [12] was “inactive” each time.
Regarding `OCC(CO)(CO)CO`, the Potency entry in experiment [1], in [2], in [3], in experiment [4] (setting [19]), in experiment [5] and in experiment [6] was “inactive” each time. In addition, the Potency entry in experiment [7], in [8], in [9], in experiment [10], in experiment [11] and in experiment [12] was “inactive” each time.
Regarding `CC/C=C(\C(=O)N[C@@H]1C(=O)N2C(C(=O)OCOC(=O)C(C)(C)C)=C(COC(N)=O)CS[C@H]12)c1csc(N)n1`, the Potency result in experiment [1], in [2], in [3], in experiment [4] (setting [19]), in experiment [5] and in [6] was “inactive” in each case. Further, the Potency result in [7], in experiment [8], in [9], in experiment [10], in experiment [11] and in experiment [12] was “inactive” each time.
